# High-throughput results (PubChem)
# PLK1 PBD block: PLK1 (human) polo-box domain binding inhibition | Plk1 PBD binding of FITC phosphopeptide, fluorescence polarization | Potency, µM, most hits filed as inhibitors | 360,000 compounds, 2.8% hits | AID 720504; note: series mostly up to about 57 µM; nearly all actives have a fitted effect of over 65% in size
# Target sequence (P53350 whole entry, looked up, the tested form may be a part): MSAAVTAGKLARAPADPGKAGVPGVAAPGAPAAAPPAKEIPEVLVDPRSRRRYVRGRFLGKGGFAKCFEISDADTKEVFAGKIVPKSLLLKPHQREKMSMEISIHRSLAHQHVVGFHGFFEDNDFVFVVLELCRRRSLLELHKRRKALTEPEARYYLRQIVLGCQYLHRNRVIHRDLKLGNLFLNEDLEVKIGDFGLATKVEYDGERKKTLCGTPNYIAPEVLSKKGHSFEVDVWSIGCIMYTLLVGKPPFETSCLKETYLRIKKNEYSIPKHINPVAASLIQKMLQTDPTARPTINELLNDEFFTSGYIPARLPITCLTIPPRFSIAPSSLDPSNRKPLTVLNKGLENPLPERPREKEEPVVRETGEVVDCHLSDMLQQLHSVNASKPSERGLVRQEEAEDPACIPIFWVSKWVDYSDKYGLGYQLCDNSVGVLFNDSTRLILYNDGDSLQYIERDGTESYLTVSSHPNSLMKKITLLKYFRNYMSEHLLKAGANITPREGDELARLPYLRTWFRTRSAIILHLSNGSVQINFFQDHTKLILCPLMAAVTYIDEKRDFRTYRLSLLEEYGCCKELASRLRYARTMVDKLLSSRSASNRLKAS
# Tb PFK block: T. brucei PFK enzyme inhibition. O15648. T. brucei PFK, ADP-Glo luminescence. Potency, µM (titrated, usually from 57.5 µM), most hits filed as inhibitors. 330,000 compounds, 0.17% hits. AID 485367; note: nearly all actives have a fitted effect of over 60% in size
#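 Compounds were pin-transferred as a titration series up to 57 uM into substrate buffer (0.5 mM F6P, 0.1 mM ATP, pH 8.0), then 1.25 nM PFK was added and reactions ran 45 min before ADP-Glo detection.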
# BRCA1 expr act: increases BRCA1 expression; MCF7-BRCA1-FFLuc reporter, luminescence, 48 h; response scale: scaled: vehicle 0%, 10 µM genistein 100%; Potency, µM (top dose mostly 46.1 µM), most hits filed as activators; 380,000 compounds, 1.1% hits; AID 624202; note: nearly all actives have a fitted effect of over 80% in size
#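 MCF7 cells carrying a BRCA1-firefly luciferase reporter (2000 cells/well, phenol-red free MEM) were attached for 2 h at 37 °C, then given compounds for 48 h. Luminescence was read 15 min after luciferase reagent; activity normalized to genistein (10 microM) and DMSO.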
# VDR inhibitor: blocks the human vitamin D receptor. P11473. Potency, µM, usual class: inhibitors. VDR-SRC2-3 peptide fluorescence polarization, 2 h. 400,000 compounds, 0.93% hits. AID 504847
#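 Two reagent solutions held at 4 deg C in the dark were dispensed, compounds pinned at 23 nl, and the mixture incubated 2 h at room temperature. Read-out: fluorescence polarization of VDR–SRC2-3 peptide binding.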
# A number is an active result; . = inactive; ? = inconclusive; / = no result shown; [ ] = remark or other dose. Shown are actives, neighbours in structure and some others; about 3.9% of the full set was active somewhere. Calls come from the whole dose curve; as a rule, active = well fitted curve in the direction sought with a large enough effect; inconclusive = small, poorly fitted or top-dose-only effect, or another doubt; inactive = no such curve, though single readings can be large; an effect the other way counts as inactive or inconclusive.
SMILES,PLK1 PBD block,Tb PFK block,BRCA1 expr act,VDR inhibitor
C=CCn1c(SCC(=O)Nc2ccc(N(C)C)cc2)nnc1-c1cccc(C)c1,.,.,.,89µM
O=C(O)c1ccc(N/N=C2/CCCc3ccccc32)cc1,.,.,7.1µM,.
COc1cccc(Nc2ccc3cc(S(=O)(=O)N4CCC(C)CC4)ccc3n2)c1,/,/,/,.
CCOC(=O)c1ccc(NC(=O)Cn2nnc(-c3ccc(C(F)(F)F)cc3)n2)cc1,/,/,.,.
COc1cccc2oc3ccc(C#CC4(N)CCCCC4)cc3c(=O)c12,.,.,7.94µM,.
CC(C)(C)C1=CC(=O)C(=O)C(C(C)(C)C)=C1,3.8µM,?,.,?
CC1=C(C(=O)NCc2ccc(Cl)cc2)C2(CCCCCC2)OC1=O,/,/,/,.
C[C@@H]1COc2cc(N(C)CCO)ccc2S(=O)(=O)N1,.,/,.,/
CCc1ccc(C(=O)c2cn(Cc3ccc(F)cc3)c3cc(OC)c(OC)cc3c2=O)cc1,/,/,/,.
CCOCCCNC(=O)CN1C(=O)c2c(c3ccccc3n2C)C1c1ccc(OC)cc1 (stereo not given),/,/,/,.
CN(C)c1ccnc2sc(C(=O)c3ccc(Br)cc3)c(N)c12,.,.,.,.
COc1ccc(C2Nc3cccc4cccc(c34)N2)cc1,30µM,.,.,.
CS(=O)(=O)c1ccc2nc(NC(=O)C3CC(=O)N(c4ccccc4)C3)sc2c1 (stereo not given),29.9µM,.,.,?
CC(Cc1cccs1)NC(=O)c1cccs1 (stereo not given),.,.,?,.
COCCNC(=O)CSCc1nc(-c2ccc(SC)cc2)oc1C,.,.,.,.
CC(C)C[C@H]1CN([C@@H](CC(C)C)CN2CCCC2CN2C(=S)NC[C@@H]2Cc2ccccc2)C(=S)N1CC1CCCCC1 (stereo not given in full),.,/,.,/
Cc1ccc(NC(=O)CN2C(=O)S/C(=C\c3cccn3-c3cccc(C(=O)O)c3)C2=O)c(C)c1,24µM,.,.,.
Cc1nc(C(C)NC(=O)c2cc(COc3ccc(C)c(C)c3)on2)c(C)s1 (stereo not given),.,.,5.6µM,.
Cc1nc2ccccn2c(=O)c1NC(=O)c1ccc(F)c(F)c1,/,/,/,.
C[N+]1(CCC(=O)c2ccccc2)CCCCC1,11.9µM,.,.,.
O=C(Cn1ncc2c([nH]c3ccccc32)c1=O)Nc1ccc(CN2CCCCC2)cc1,.,.,.,.
O=C1SC(Nc2ccccc2)C(=O)N1c1ccccc1 (stereo not given),/,/,.,.
Cc1ccc(OC2=NS(=O)(=O)c3ccccc32)cc1,.,.,.[1.84 µM],.
CN(Cc1ccccc1)C(=O)COC(=O)c1ccc(=O)n(Cc2ccccc2)n1,.,.,.,.
CC(=O)N1N=C(c2ccc(C)cc2)OC1c1ccc(C)cc1 (stereo not given),.,.,.,.
SMILES,PLK1 PBD block,Tb PFK block,BRCA1 expr act,VDR inhibitor
O=C(NCC(=O)N1CCCCCC1)c1ccc(Cl)cc1,6.7µM,.,?,?
COc1cccc(-c2ccc3nnc(SCC(=O)N4CCCC4)n3n2)c1,.,.,.,.
O=c1oc(CCCO)cc2ccc(/C=C/c3cccc([N+](=O)[O-])c3)cc12,.,.,6.31µM,.
Cc1ccc(C(=O)OCC(=O)NC(=O)c2cccn2C)cc1[N+](=O)[O-],27µM,.,.,?
COCCCCOc1cc2nc(N3CCCN(C)CC3)nc(NC3CCN(C)CC3)c2cc1OC,/,/,.,/
COc1cc2c(cc1OC)n(CC(=O)c1cccc(Cl)c1)c(=O)n1nc(CCn3nc(C)cc3C)nc21,/,/,/,.
O=C1c2ccccc2NC(c2ccc(OCc3ccccc3)c(OCc3ccccc3)c2)N1Cc1ccco1 (stereo not given),/,/,.,.
O=C1/C(=C\c2ccc(Cl)c(Cl)c2)CN(C(=O)CCN2CCOCC2)C/C1=C/c1ccc(Cl)c(Cl)c1,.,/,.,3.2µM
CSc1ncc(C(=O)Nc2ccc(C)c(Cl)c2)c(-c2ccccc2)n1,/,/,/,.
CN(Cc1ccco1)c1ncnc2ccc(-c3ccccc3C(F)(F)F)cc12,/,/,/,31.6µM
COc1cc(/C=C/c2ccnc3ccccc23)ccc1N(C)C,/,/,.,/
C=CCN1CCN(C(=O)CSc2ccccc2)CC1,.,.,11µM,.
CCCn1c(=O)c2sccc2n2c(CCCC(=O)NCCOC)nnc12,/,/,/,.
COc1cc(/C=C2\C(=O)N(c3ccccc3)N=C2C)ccc1Oc1ccc([N+](=O)[O-])cc1[N+](=O)[O-],3.77µM,.,.,?
Cn1cccc1CNC(=O)Nc1ccc(Cl)c(Cl)c1,.,.,2.24µM,.
Cc1c(-c2nsc(NC(=O)c3ccccc3)n2)nnn1-c1ccc(C(F)(F)F)c(Cl)c1,/,/,.,.
O=C(/C=C/c1cccc(Cl)c1)c1ccc([N+](=O)[O-])o1,6.7µM,.,.,?
CCN(Cc1ccccc1)c1ccc(/C=C/c2nccc3ccccc23)cc1,/,/,.,/
CN(O)/C=C1\C(=O)Nc2ccccc21,.,.,.,.
COc1cccc(OC)c1C(=O)OCC(=O)N(C)c1ccccc1,27µM,.,.,?
N#Cc1ccccc1NC(=O)CSc1nccn1CCc1ccccc1,.,.,11µM,.
CCOC(=O)C1=C(CCc2ccccc2)NC(=O)NC1c1ccc(C#N)cc1 (stereo not given),.,/,.,.
O=C(NCCN1CCC(n2c(=O)[nH]c3ccccc32)CC1)c1c(F)cccc1F,.,/,.,/
Cc1ccc(/C=C2\SC(=S)N(CCCC(=O)Nc3ccccc3C(=O)O)C2=O)cc1,18.9µM,.,.,?
CC(C)c1ccc(C2CC(=O)N3CN(C)CSC3=C2C#N)cc1 (stereo not given),4.7µM,.,.,?
SMILES,PLK1 PBD block,Tb PFK block,BRCA1 expr act,VDR inhibitor
Cc1cc2c(cc1C)NC(CC(=O)Nc1cccc(C)c1C)C(=O)N2 (stereo not given),/,/,/,.
CC(C)(C)C1=CC(=O)C(N2CCOCC2)=CC1=O,.,.,.,.
CCC(C)NC(=O)C1CCC(CNS(=O)(=O)c2ccccc2)CC1 (stereo not given),.,.,.,.
O=C1OC(OC(=O)c2cccnc2Nc2cccc(C(F)(F)F)c2)c2ccccc21 (stereo not given),/,/,/,.
COc1ccccc1N(CC(=O)NCCc1ccccc1)C(=O)CCC(=O)Nc1cc(C)ccn1,.,.,.,.
Cc1ccc(Nc2ncc3c(n2)CC(C)(C)CC3=O)cc1,.,.,2µM,.
Cc1ccc(OCC(=O)OCc2cc(=O)n3nc(C4CCCCC4)sc3n2)cc1C,/,/,.,.
CC(/C=C1\SC(=S)N(CC(=O)O)C1=O)=C\c1ccccc1,?,.,.,45µM
COc1cc2c(NC3CCN(C)CC3)nc(N3CCCN(C)CC3)nc2cc1OCCCN1CCOCC1,/,/,.,/
COC(=O)C1=C(O)/C(=C\c2ccc(OCC(=O)Nc3ccccc3OC)cc2)N=C1C,21.2µM,.,.,?
O=C(NCCN1C(=O)S/C(=C\c2cccnc2)C1=O)C1=NN(c2ccccc2)C(=O)CC1,3.77µM,.,.,28.2µM
COc1ccccc1NC(=O)CN1CCN(c2ccc(F)cc2)CC1,24µM,/,.,?
CC(=O)Nc1ccc(S(=O)(=O)NCc2ccc3c(c2)CCN3C(C)=O)cc1,/,/,/,.
O=C(Nc1ccc(N2CCOCC2)cc1N1CCOCC1)c1ccco1,27µM,.,.,?
Cc1cc(Cl)ccc1NS(=O)(=O)c1c(C(=O)N2CCC(C)CC2)c(C)n(C)c1C,/,/,/,.
COc1ccc(C(=O)COC(=O)c2cc(=O)c3ccccc3o2)c(OC)c1,.,/,.,/
CCc1ccc(S(=O)(=O)/N=C2/C=C(Sc3ncn[nH]3)C(=O)c3ccccc32)cc1,1.5µM,.,.,25µM
N#CC1=C2SCN(C3CCCCC3)CN2C(=O)CC1c1c(F)cccc1Cl (stereo not given),/,/,/,20µM
